Measurements taken from PubChem BioAssay (NCI).
Compounds without any hit were thinned out: in the full panel of roughly 79,000, 15% have a hit. Active and inactive are the calls of the source. No stated cut-off is given here; in the data, active means growth inhibition above about 70%; inactive means the rest.

Columns and labels:
[1] = NCI Yeast Anticancer Drug Screen. Data for the rad52 strain (AID 147);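 further: 0% = growth of vehicle-treated control cultures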; settings: S. cerevisiae rad52 mutant growth inhibition, hits give high values
Method in brief: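 Screen used a yeast mutant impaired in DNA repair. After compound exposure, growth was measured. Values reflect inhibition compared with vehicle-treated cells.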

[2] = NCI Yeast Anticancer Drug Screen. Data for the rad50EPP+ strain (AID 151);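 further: 0% = growth of vehicle-treated control cultures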; settings: S. cerevisiae rad50 mutant strain, hits give high values
Method in brief: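 Exposing the rad50EPP+ strain to each compound, growth was compared with vehicle-only cultures to give inhibition.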

[3] = NCI Yeast Anticancer Drug Screen. Data for the mgt1 strain (AID 153); settings: S. cerevisiae mgt1 mutant growth inhibition, hits give high values
Method in brief: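 Genetically defined yeast (mgt1) treated with compound; inhibition of growth expressed against vehicle-treated controls.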

[4] = NCI Yeast Anticancer Drug Screen. Data for the rad50 strain (AID 155);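 further: 0% = growth of vehicle-only cultures of the same strain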; settings: S. cerevisiae rad50 strain growth inhibition, hits give high values
Method in brief: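 Relative growth inhibition (compound vs vehicle) was measured in yeast with a defined repair-gene alteration.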

[5] = NCI Yeast Anticancer Drug Screen. Data for the mec2-1 strain (AID 157); settings: S. cerevisiae mec2-1 strain, hits give high values
Method in brief: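 Readout is yeast growth inhibition, normalised to vehicle-treated controls, in the mec2-1 strain exposed to compound.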

[6] = NCI Yeast Anticancer Drug Screen. Data for the rad14 strain (AID 159);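 further: 0% = growth of vehicle-treated control cultures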; settings: S. cerevisiae rad14 strain growth inhibition, hits give high values
Method in brief: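 Screen for anticancer potential: a yeast strain altered in DNA damage repair is grown with compound, and reduced growth is quantified against vehicle controls.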

[7] = NCI Yeast Anticancer Drug Screen. Data for the sgs1 mgt1 strain (AID 161);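 further: 0% = growth of cultures given vehicle only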; settings: S. cerevisiae sgs1 mgt1 strain, hits give high values
Method in brief: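 Compounds are added to genetically altered yeast, and growth is compared with cultures given vehicle alone to give percent inhibition.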

[8] = NCI Yeast Anticancer Drug Screen. Data for the CLN2oe strain (AID 163);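 further: 0% = growth of vehicle-only control cultures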; settings: S. cerevisiae CLN2oe strain, hits give high values
Method in brief: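 Values reflect how much compound exposure reduced yeast growth, referenced to vehicle-exposed cells. Assay organism is a strain with a defined genetic change affecting cell-cycle control.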

[9] = NCI Yeast Anticancer Drug Screen. Data for the cln2 rad14 strain (AID 165);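 further: 0% = growth equal to vehicle treated cultures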; settings: S. cerevisiae cln2 rad14 strain, hits give high values
Method in brief: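 Relative to vehicle controls, growth inhibition of compound-treated cln2 rad14 yeast was recorded.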

[10] = NCI Yeast Anticancer Drug Screen. Data for the bub3 strain (AID 167); settings: S. cerevisiae bub3 mutant strain, hits give high values
Method in brief: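 Screening used yeast with an engineered genetic alteration affecting cell cycle control. Compound-exposed cultures were compared with vehicle cultures, and reduced growth was taken as inhibition.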

[11] = NCI Yeast Anticancer Drug Screen. Data for the wt2 strain (AID 169);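 further: 0% = growth of vehicle-treated yeast cultures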; settings: S. cerevisiae wt2 strain growth inhibition, hits give high values
Method in brief: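 Values express reduction in yeast growth under compound treatment, referenced to vehicle-treated cells.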

[12] = NCI Yeast Anticancer Drug Screen. Data for the mlh1 strain (AID 171);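 further: 0% = growth of vehicle-treated control cultures of the same strain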; settings: S. cerevisiae mlh1 strain growth inhibition, hits give high values
Method in brief: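 Steps: expose the defined-mutant yeast strain to compound; expose a parallel culture to vehicle; measure growth; express compound effect as inhibition relative to the vehicle culture.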

[13] = NCI Yeast Anticancer Drug Screen. Data for the sgs1 strain (AID 173);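 further: 0% = growth of vehicle-only control cultures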; settings: S. cerevisiae sgs1 mutant, hits give high values
Method in brief: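 Treat defined-mutant yeast with compound; measure growth; calculate inhibition relative to vehicle-treated cells.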

[14] = NCI Yeast Anticancer Drug Screen. Data for the mlh1 rad18 strain (AID 175); settings: S. cerevisiae mlh1 rad18 strain growth inhibition, hits give high values
Method in brief: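 Test agents were incubated with a yeast strain of defined genotype (DNA damage repair defect). Inhibition of growth was derived by comparison with vehicle-exposed cultures.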

[15] = NCI Yeast Anticancer Drug Screen. Data for the wt1 strain (AID 149);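 further: 0% = growth of vehicle-treated wt1 cultures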; settings: S. cerevisiae wt1 strain (SPY 50644) growth inhibition, hits give high values
Method in brief: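 Using yeast strain wt1, compound-induced growth inhibition was determined against vehicle-treated cultures.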

[16] = NCI Yeast Anticancer Drug Screen. Data for the rad18 strain (AID 177); settings: S. cerevisiae rad18 mutant growth inhibition, hits give high values
Method in brief: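 A genetically defined yeast mutant impaired in DNA damage repair was treated with test compounds, then its growth was measured against cultures receiving vehicle alone.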

[17] = at 5.0 µM (retest, dose inferred, filed as 0.5)
[18] = at 50.0 µM (retest, dose inferred, filed as 5.0)

Measured: growth inhibition

Oc1[nH]c2ccccc2c1N=NC(=S)N1CCCCC1
active: [1]; at 33.0 µM 97% | [1]; at 100.0 µM 98% | [3]; at 33.0 µM 97% | [3]; at 100.0 µM 99% | [4]; at 33.0 µM 97% | [4]; [18] 99% | [4]; at 50.0 µM 75.5% | [4]; at 100.0 µM 98% | [5]; at 33.0 µM 97% | [5]; [18] 98% | [5]; at 50.0 µM 80.4% | [5]; at 100.0 µM 99% | [6]; at 33.0 µM 97% | [6]; at 100.0 µM 99% | [7]; [18] 99% | [7]; at 50.0 µM 87% | [8]; at 33.0 µM 98% | [8]; at 100.0 µM 99% | [9]; [18] 99% | [9]; at 50.0 µM 84.8% | [10]; at 33.0 µM 91% | [10]; [18] 99% | [10]; at 50.0 µM 90.3% | [10]; at 100.0 µM 96% | [11]; at 33.0 µM 94% | [11]; at 100.0 µM 99% | [12]; at 33.0 µM 96% | [12]; at 100.0 µM 98% | [13]; at 33.0 µM 99% | [13]; at 100.0 µM 99% | [14]; [18] 99% | [14]; at 50.0 µM 86.5%
inactive: [1]; at 1.2 µM 6% | [1]; at 3.7 µM 11% | [1]; at 11.0 µM 19% | [2]; at 1.2 µM 6% | [2]; at 3.7 µM 16% | [2]; at 11.0 µM 28% | [2]; at 33.0 µM 39% | [2]; at 100.0 µM 58% | [3]; at 1.2 µM 0% | [3]; at 3.7 µM 1% | [3]; at 11.0 µM 23% | [4]; at 1.2 µM 5% | [4]; at 3.7 µM 11% | [4]; [17] 11% | [4]; at 11.0 µM 13% | [5]; at 1.2 µM 4% | [5]; at 3.7 µM 6% | [5]; [17] 41% | [5]; at 11.0 µM 23% | [6]; at 1.2 µM 4% | [6]; at 3.7 µM -3% | [6]; at 11.0 µM 9% | [7]; [17] -8% | [8]; at 1.2 µM 2% | [8]; at 3.7 µM -4% | [8]; at 11.0 µM 20% | [9]; [17] 0% | [10]; at 1.2 µM -1% | [10]; at 3.7 µM 5% | [10]; [17] -18% | [10]; at 11.0 µM 15% | [11]; at 1.2 µM 5% | [11]; at 3.7 µM 6% | [11]; at 11.0 µM 13% | [12]; at 1.2 µM 4% | [12]; at 3.7 µM 4% | [12]; at 11.0 µM 16% | [13]; at 1.2 µM 14% | [13]; at 3.7 µM 16% | [13]; at 11.0 µM 28% | [14]; [17] 22%

CC(=O)ON=C1C=CC(=C(C#N)c2ccc(Cl)cc2)C=C1
inactive: [1]; at 1.2 µM 1% | [1]; at 3.7 µM -1% | [1]; at 11.0 µM 1% | [1]; at 33.0 µM 22% | [1]; at 100.0 µM 69% | [15]; at 1.2 µM 0% | [15]; at 3.7 µM 0% | [15]; at 11.0 µM 4% | [15]; at 33.0 µM 10% | [15]; at 100.0 µM 61% | [3]; at 1.2 µM 0% | [3]; at 3.7 µM 2% | [3]; at 11.0 µM 4% | [3]; at 33.0 µM 42% | [4]; at 1.2 µM 0% | [4]; at 3.7 µM -3% | [4]; [17] 25% | [4]; at 11.0 µM -1% | [4]; at 33.0 µM 9% | [4]; at 100.0 µM 59% | [5]; at 1.2 µM -1% | [5]; at 3.7 µM 0% | [5]; [17] 11% | [5]; at 11.0 µM 1% | [5]; at 33.0 µM 19% | [5]; at 100.0 µM 59% | [6]; at 1.2 µM -3% | [6]; at 3.7 µM -4% | [6]; at 11.0 µM -1% | [6]; at 33.0 µM 22% | [7]; [17] 41% | [8]; at 1.2 µM -3% | [8]; at 3.7 µM -8% | [8]; at 11.0 µM -1% | [8]; at 33.0 µM 3% | [8]; at 100.0 µM 56% | [9]; [17] 7% | [10]; at 1.2 µM -4% | [10]; at 3.7 µM -4% | [10]; [17] 3% | [10]; at 11.0 µM -5% | [10]; at 33.0 µM 7% | [10]; at 50.0 µM 56% | [10]; at 100.0 µM 50% | [11]; at 1.2 µM 1% | [11]; at 3.7 µM 3% | [11]; at 11.0 µM 9% | [11]; at 33.0 µM 52% | [12]; at 1.2 µM 4% | [12]; at 3.7 µM 3% | [12]; at 11.0 µM 9% | [12]; at 33.0 µM 38% | [13]; at 1.2 µM 2% | [13]; at 3.7 µM 10% | [13]; at 11.0 µM 16% | [13]; at 33.0 µM 58% | [14]; [17] 29% | [16]; at 1.2 µM 2% | [16]; at 3.7 µM 1% | [16]; at 11.0 µM 2% | [16]; at 33.0 µM 19% | [16]; at 100.0 µM 67%
active: [3]; at 100.0 µM 77% | [4]; [18] 97% | [4]; at 50.0 µM 99.4% | [5]; [18] 99% | [5]; at 50.0 µM 99% | [6]; at 100.0 µM 98% | [7]; [18] 99% | [7]; at 50.0 µM 99.5% | [9]; [18] 98% | [9]; at 50.0 µM 77.1% | [10]; [18] 75% | [11]; at 100.0 µM 86% | [12]; at 100.0 µM 74% | [13]; at 100.0 µM 95% | [14]; [18] 97% | [14]; at 50.0 µM 98.5%

COC(C(O)CO)C(O)C(O)C(=O)NNc1ccccc1 (stereo unspecified)
inactive: [1]; at 1.2 µM 12% | [1]; at 3.7 µM 23% | [1]; at 11.0 µM 45% | [1]; at 33.0 µM 61% | [15]; at 1.2 µM 1% | [15]; at 3.7 µM 5% | [15]; at 11.0 µM 29% | [15]; at 33.0 µM 36% | [15]; at 100.0 µM 66% | [3]; at 1.2 µM -1% | [3]; at 3.7 µM 11% | [3]; at 11.0 µM 29% | [3]; at 33.0 µM 26% | [4]; at 1.2 µM 35% | [4]; at 3.7 µM 41% | [4]; [17] 9% | [4]; at 11.0 µM 68% | [5]; at 1.2 µM 0% | [5]; at 3.7 µM 4% | [5]; [17] 7% | [5]; at 11.0 µM 40% | [5]; at 33.0 µM 31% | [5]; at 50.0 µM 54.4% | [6]; at 1.2 µM 6% | [6]; at 3.7 µM 9% | [6]; at 11.0 µM 19% | [6]; at 33.0 µM 21% | [7]; [17] 15% | [8]; at 1.2 µM 8% | [8]; at 3.7 µM 7% | [8]; at 11.0 µM 57% | [8]; at 33.0 µM 62% | [9]; [17] 5% | [9]; [18] 68% | [10]; at 1.2 µM -1% | [10]; at 3.7 µM 1% | [10]; [17] 23% | [10]; at 11.0 µM 26% | [10]; at 33.0 µM 34% | [11]; at 1.2 µM -4% | [11]; at 3.7 µM 22% | [11]; at 11.0 µM 22% | [11]; at 33.0 µM 9%
active: [1]; at 100.0 µM 93% | [3]; at 100.0 µM 94% | [4]; at 33.0 µM 79% | [4]; [18] 71% | [4]; at 50.0 µM 96.1% | [4]; at 100.0 µM 96% | [5]; [18] 76% | [5]; at 100.0 µM 94% | [6]; at 100.0 µM 84% | [7]; [18] 80% | [7]; at 50.0 µM 94.7% | [8]; at 100.0 µM 97% | [9]; at 50.0 µM 89% | [10]; [18] 97% | [10]; at 50.0 µM 96.1% | [10]; at 100.0 µM 93% | [11]; at 100.0 µM 86%
